Measured values taken from PubChem BioAssay AID488789 (Broad Institute, 2010).
Measured potencies and affinities stand elsewhere. Inconclusive results are not listed.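 Rule for the calls: active = samples whose fitted half-maximal inhibition concentration is no more than ten times the top valid dose tested; inconclusive = flat response between -70 and -30, or invalid curve fit; inactive = flat within 30 of zero, potency above limit, or signal rising.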

Target: Trypsin (Sus scrofa) (UniProt P00761)
Experiment: trypsin protease activity blockade – biochemical, quenched peptide fluorescence, cherry-pick, selectivity assay for Rce1 protease inhibitor project, dose response (AID 488789);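 note: more negative means stronger trypsin inhibition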
Conditions: porcine trypsin, quenched peptide cleavage fluorescence; series mostly up to 10 µM; activity change, negative = inhibition: at the top concentration

Trypsin (Sus scrofa), sequence (P00761 whole entry, looked up): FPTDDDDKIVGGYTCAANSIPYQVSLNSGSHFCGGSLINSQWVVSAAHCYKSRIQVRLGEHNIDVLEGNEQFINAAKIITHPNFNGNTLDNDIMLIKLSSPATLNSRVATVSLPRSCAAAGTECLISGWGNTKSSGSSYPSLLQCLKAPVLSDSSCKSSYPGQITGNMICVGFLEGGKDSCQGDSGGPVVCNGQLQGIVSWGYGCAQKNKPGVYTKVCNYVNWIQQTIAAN

Activity change, negative = inhibition, inactive:
COC(=O)c1sccc1NC(=O)CSc1nnnn1-c1ccccc1C 4.34%
O=C(Nc1cccc2ncccc12)c1cccnc1 -0.86%
O=C(Nc1ncccn1)c1ccc([N+](=O)[O-])cc1 4.42%
O=C(/C=C/c1cn(-c2ccccc2)nc1-c1cccs1)NCCN1CCOCC1 -11.8%
CCn1nnnc1SCC(=O)Nc1nc(C)c(C)s1 -2.28%
CCN1CCN(c2ccc(NC(=O)c3cccc(OCc4ccccc4)c3)cc2)CC1 0.479%
CCC(C)(C)c1ccc(OCCCC[n+]2cccc(C)c2)c(C(C)(C)CC)c1 15.5%
CCCCCc1ccc(OCCOCCn2c[n+](C)c3ccccc32)c(CCCCC)c1 -2.39%
CC(C)c1c(C(=O)N/N=C/c2c[nH]c3ccccc23)nnn1-c1nonc1N -3.47%
CCCC(=O)N1CCN(c2ccc(NC(=O)c3cc4ccccc4o3)cc2Cl)CC1 -6.19%
CCO[C@H]1OC(C(=O)Nc2ccccc2)=C[C@@H](c2csc3ccccc23)[C@@H]1CCCO 1.83%
CCCCN(CC)CCNC(=O)c1cc2c(-c3ccc(Cl)cc3)nn(C)c2s1 66.6%
CCCCOC(=O)Nc1nc(C)c(C(=O)OCC)s1 -2.2%
CCSc1nc2c(c(=O)[nH]1)C(c1ccccn1)C1=C(CC(C)(C)CC1=O)N2 (configuration not stated) 11.7%
CSc1nnc(-c2sc(-c3ccccc3)nc2C)n1C 12.8%
CC(C)c1c(C(=O)N/N=C/c2cccc3ccccc23)nnn1-c1nonc1N 21.5%
O=C(O/N=C\c1ccc(N2CCCCC2)c([N+](=O)[O-])c1)c1cccc(C(F)(F)F)c1 -2.32%
COC(=O)c1ccccc1NC(=O)NCc1cccnc1 -11.2%
CCOc1ccc(NC(=O)CCSc2ccc(C)cc2)cc1 4.59%
N#Cc1c(OCC(=O)c2ccccc2)nc2c(c1-c1ccco1)CCc1ccccc1-2 6.46%
CCCCCCCCCCOC(=O)Cn1c(COc2ccc(C)cc2)[n+](C)c2ccccc21 0.202%
COc1ccc(/C=N/NC(=O)c2ccc(Cl)cc2)cc1COC(C)=O 5.75%
CC1CCN(C(=O)C2CCN(S(=O)(=O)c3ccc(-n4cnnn4)cc3)CC2)CC1 9.4%
CCN(Cc1ccccc1)S(=O)(=O)c1ccc(C(=O)N(CCCN(C)C)c2nc3cc(C)cc(C)c3s2)cc1 1.82%
CCCNC(=O)c1c(N)n(-c2ccc(S(N)(=O)=O)cc2)c2nc3ccccc3nc12 -3.19%
CCOC(=O)c1cc(-c2ccccc2)sc1NC(=O)C(C)Sc1nnnn1C (configuration not stated) 7.62%
COc1cc2c(cc1OC)C(C)N(C(=O)CCNC(=O)c1ccccc1)CC2 (configuration not stated) -1.59%
CCCCn1c(=O)[nH]c(=O)c2c1nc(-c1ccc(OC)c(Br)c1)n2CC(C)C 11.2%
CS(=O)(=O)Nc1ccccc1C(=O)NC1CC2CCC1C2 (configuration not stated) 8%
Nc1nc2n[nH]nc2c(=O)[nH]1 8.03%
CCOC(=O)[C@@H]1[C@H]2COc3ccc(Br)cc3[C@@H]2N2C(=O)N(c3cccc(Cl)c3)C(=O)[C@]12C 4.84%
CC(=O)NN1C(=O)c2ccccc2NC1c1ccccc1 (configuration not stated) 5.62%
CCOC(=O)C[C@H]1c2ccccc2S(=O)(=O)N1Cc1cc(OC)c(OC)c(OC)c1 -8.57%
OC1CCN(C(c2ccc3ncccc3c2)c2nnnn2C2CCCCC2)CC1 (configuration not stated) -1.46%
Cc1cccc2sc(N(CCN(C)C)C(=O)c3ccc4ccccc4c3)nc12 2.05%
COc1ccccc1NC(=O)CN(c1ccc(C23CC4CC(CC(C4)C2)C3)cc1)S(C)(=O)=O 13.8%
COc1cccc(NC(=O)Nc2cccn(Cc3ccc(C)cc3)c2=O)c1 5.65%
